PubChem BioAssay (Tox21)
Records with an inconclusive call do not appear. Entries that show only a call come without a potency. Values without a mark were called inactive. The source made the active and inactive calls. Calls come from the whole dose curve; as a rule, active = well fitted activation curve with a large enough effect in the repeat runs; inconclusive = weak or mixed curves; inactive = flat fitted curve, though single readings scatter.

test: A CellTox Green Cytotoxicity Assay to monitor cytotoxicity in HEK293 cells - 8 hour (AID 1224884); conditions: CellTox Green fluorescence; series mostly up to 76.8 µM; note: nearly all actives have a fitted effect of over 35% in size
Source text: National Center for Advancing Translational Sciences [NCATS]
NIH Chemical Genomics Center [NCGC]
U.S. Environmental Protection Agency [EPA]
National Institutes of Environmental Health Sciences [NIEHS]
National Toxicology Program [NTP]
Cell-based models are critical for drug discovery. Determining the natural cytotoxic effects resulting from test compounds is an essential research activity. A CellTox Green Cytotoxicity Assay to monitor cytotoxicity in real time of continues cell culture during 40 hours of the compound treatment was used to screen Tox21 10K library compounds in Hek293 cells. CellTox Green Cytotoxicity Assay is a nonlytic, homogeneous, biofluorescent method to measure cytotoxicity in cell culture after experimental manipulation. The assay system uses a proprietary asymmetric cyanine dye that is excluded from viable cells but preferentially stains the dead cell's DNA. […] Viable cells produce no appreciable increases in fluorescence. Therefore, the fluorescence signal produced by the binding interaction with dead cell DNA is proportional to cytotoxicity.
The mixture of Hek293 cell suspension and reagents were dispensed at 600cells/6 ul/well in 1536-well tissue culture treated black solid bottom plates using a Multidrop dispenser. After the assay plates were incubated at a 37 C/5% CO2 incubator for 5 hours, 23 nL of compounds dissolved in DMSO, positive and negative controls was transferred to the assay plate by a pintool work station. The plates were incubated at 37 C for 40 hours. The fluorescence intensity were measured at 0h, 8h, 16h, 24h, 32h and 40h time points using ViewLux plate reader during compound treatment.

Structure (SMILES) | Potency | cytotoxicity increase
CCOc1ccc2[nH]cc(C(=O)NCc3ccccc3)c(=O)c2n1 | inactive | –
O=C1CCCCCO1 | inactive | –
CCC(=O)OC(C)(C)C1CC=C(C)CC1 (stereo not given) | inactive | –
COc1ccc(OC)c(OC)c1 | inactive | –
Cn1c(NCCN(CCO)CCCc2ccc([N+](=O)[O-])cc2)cc(=O)n(C)c1=O | inactive | –
CC[C@H](C)[C@H](N)C(=O)O | inactive | –
NC1CCN(c2nc3c(cc2F)c(=O)c(C(=O)O)cn3-c2ccc(F)cc2F)C1 (stereo not given) | inactive | –
N#Cc1cc2ccccc2c2ccccc12 | inactive | –
O=C(/C=C/c1ccc(O)c(O)c1)O[C@@H]1C[C@](O)(C(=O)O)C[C@@H](O)[C@H]1O | inactive | –
CCOC(=O)C1=C(C)NC(C)=C(C(=O)OC)C1c1cccc([N+](=O)[O-])c1 (stereo not given) | inactive | –
CCCCOc1cc(C(=O)OCCN(CC)CC)ccc1N | inactive | –
CN1CCN(C2=Nc3cc(Cl)ccc3Nc3ccccc32)CC1 | inactive | –
CC(=O)OCCc1ccccc1 | inactive | –
CCCCCOC(=O)COc1cc(N2C(=O)C3=C(CCCC3)C2=O)c(F)cc1Cl | inactive | –
COc1ccc([C@@H]2Sc3ccccc3N(CCN(C)C)C(=O)[C@@H]2OC(C)=O)cc1 | inactive | –
Cc1c(Cn2ccnc2)c2ccccc2n1CCC(=O)O | inactive | –
CCCCCCCCCCCCCCCC(=O)OC/C=C(C)/C=C/C=C(C)/C=C/C1=C(C)CCCC1(C)C | inactive | –
Cc1cccc(C(C)(C)C)c1O | inactive | –
CC(C)NCC(O)COc1ccc(CC(N)=O)cc1 (stereo not given) | inactive | –
CCN(CC)C(C)CN1c2ccccc2Sc2ccccc21 (stereo not given) | inactive | –

Structure (SMILES) | Potency | cytotoxicity increase
NC(N)=N/N=C/c1c(Cl)cccc1Cl | inactive | –
CCCC[C@H]1CN(CC2CCOCC2)C(=O)OC12CCN(C1(C)CCN(C(=O)c3c(C)ncnc3C)CC1)CC2 | inactive | –
CC(C)c1ccccc1C(C)C | inactive | –
CCCCCOC(=O)c1ccc(O)cc1 | inactive | –
O=[N+]([O-])c1cc[n+]([O-])cc1 | inactive | –
CC(C)CCCC(C)CCO (stereo not given) | inactive | –
CCCCOC(O)CC (stereo not given) | inactive | –
CC(CN)CCCN (stereo not given) | inactive | –
C=CCCCCCC | inactive | –
Cc1ccccn1 | inactive | –
CCCCC(CC)(CO)CO | inactive | –
c1ccc(CNCc2ccccc2)cc1 | inactive | –
CCOC(=O)[C@H](CCc1ccccc1)N[C@H]1CCc2ccccc2N(CC(=O)O)C1=O | inactive | –
CC(C)=CCCC(C)CC=O (stereo not given) | inactive | –
O=C(CCN1CCN2CCCC2C1)N1c2ccccc2Sc2ccc(Cl)cc21 (stereo not given) | – | -4.39% [at 15.8 µM]
C1CCC2OC2C1 (stereo not given) | inactive | –
CC(C)CCCCCCOC(=O)c1ccc(C(=O)OCCCCCCC(C)C)c(C(=O)OCCCCCCC(C)C)c1 | inactive | –
c1ccc(-c2nc[nH]c2-c2ccccc2)cc1 | inactive | –
O=c1[nH]cnc2ccccc12 | inactive | –
CCCCCCCCCC=O | inactive | –
